# Results reported in PubChem BioAssay (NCATS).
# Inconclusive results are not listed. Active and inactive are the calls of the source. Calls follow the shape of the dose curve; as a rule, active = well fitted cell-killing curve with a large enough effect; inconclusive = small, poorly fitted or top-dose-only effect, or effect the other way; inactive = no such curve, though single readings can be large or run the other way. Positions of bridges follow the written chain, without caps; N, C: chain ends. Non-standard residues stand in square brackets, D forms with d. Residues, ends and D or L forms follow the SMILES beside them. ξ: configuration not given here. *: point of attachment. Octanoyl(6-Me) = CCC(C)CCCCC(=O)*; ξThr(3R) = C[C@@H](O)C(N)C(=O)O; dDab = NCC[C@@H](N)C(=O)O; Dab = NCC[C@H](N)C(=O)O
# Assay: Quantitative High-Throughput drug screen in 47 multiple myeloma cell lines against the NCATS MIPE library collection: EJM_DSMZ cell viability assay (AID 1918926)
# Conditions: EJM myeloma cell viability, CellTiter-Glo ATP, 48 h; series mostly up to 45.8 µM; viability, % of control: at the top concentration
# Procedure, shortened: (§1)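 Myeloma cells (500 per well) were exposed to MIPE 4.0 compounds by pin transfer and incubated 48 hours at 37C, 5% CO2. Viability was read as ATP by CellTiter-Glo luminescence, normalised to DMSO (100%) and media-only (0%) wells.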
# Also: nearly all actives have a fitted effect of over 30% in size.
# Potency is read from the fitted curve at half-maximal effect.
Structure (SMILES),"viability, % of control",Potency
C[C@@H]1CC[C@@]2(OC1)OC1CC3C4CC=C5CC(O)CCC5(C)C4CCC3(C)C1[C@@H]2C (stereo partly specified),110% (inactive),–
C[C@@H](NCc1cc2ccccc2[nH]1)c1cccc2ccccc12,119% (inactive),–
COc1cc([C@@H]2c3cc4c(cc3[C@@H](O[C@@H]3O[C@@H]5CO[C@@H](c6cccs6)O[C@@H]5[C@H](O)[C@@H]3O)[C@H]3COC(=O)[C@H]23)OCO4)cc(OC)c1O,–,2350 nM (active)
COc1cc(OC)cc(-c2ccc3ncc4ccc(=O)n(-c5ccc(N6CCNCC6)c(C(F)(F)F)c5)c4c3c2)c1,–,5900 nM (active)

# Assay: Quantitative High-Throughput drug screen in 47 multiple myeloma cell lines against the NCATS MIPE library collection: AMO1_DSMZ cell viability assay (AID 1918927)
# Conditions: AMO1 myeloma cells viability, CellTiter-Glo ATP luminescence, 48 h; series mostly up to 45.8 µM; viability, % of DMSO: at the top concentration
# Procedure, shortened: as §1
Structure (SMILES),Potency,"viability, % of DMSO"
CCOc1cc2ncc(C#N)c(Nc3ccc(OCc4ccccn4)c(Cl)c3)c2cc1NC(=O)C=CCN(C)C,93.5 nM (active),–
CC(C=CC(=O)NO)=C[C@@H](C)C(=O)c1ccc(N(C)C)cc1,235 nM (active),–
CC[C@]12C=CCN3CC[C@@]4(c5cc([C@@]6(C(=O)OC)C[C@H]7C[C@@H](C(C)(F)F)CN(Cc8c6[nH]c6ccccc86)C7)c(OC)cc5N(C)[C@H]4[C@@](O)(C(=O)OC)[C@H]1OC(C)=O)[C@@H]32,5.9 nM (active),–
CC(C)c1cc(C(C)C)c(CC(=O)NS(=O)(=O)Oc2c(C(C)C)cccc2C(C)C)c(C(C)C)c1,4690 nM (active),–
C=C1C(=O)O[C@H]2[C@@H]1CCC(C)=CCC[C@@]1(C)O[C@@H]21,3320 nM (active),–
CC[C@H](CC[C@@H](C)[C@H]1CC[C@H]2[C@@H]3CC=C4C[C@@H](O)CC[C@]4(C)[C@@H]3CC[C@]12C)C(C)C,–,124% (inactive)
Nc1nc(=O)n([C@H]2CSC(CO)O2)cc1F (stereo partly specified),–,109% (inactive)
CCNC(=O)Nc1ccc(-c2nc3c(c(N4CCOC[C@H]4C)n2)CCN(C2COC2)C3)cc1,1320 nM (active),–
Cc1ccc2nc(NCCN)c3ncc(C)n3c2c1,8330 nM (active),–
C[C@@H](Oc1ccc2[nH]nc(C=Cc3cnn(CCO)c3)c2c1)c1c(Cl)cncc1Cl,–,91.6% (inactive)
COc1cc(C(C)C)c(Oc2cnc(NC(CO)CO)nc2N)cc1I,14800 nM (active),–
CC(=O)O[C@@]12CO[C@H]1C[C@H](O)[C@@]1(C)C(=O)[C@H](O)C3=C(C)[C@@H](OC(=O)C(O)[C@@H](NC(=O)OC(C)(C)C)c4ccccc4)C[C@@](O)([C@@H](OC(=O)c4ccccc4)[C@@H]21)C3(C)C (stereo partly specified),–,20.1% (inactive)
CC(=O)OCC(=O)[C@@]1(O)CC[C@H]2[C@@H]3CCC4=CC(=O)CC[C@]4(C)[C@@H]3C(=O)C[C@@]21C,–,108% (inactive)
CCC[C@H]1C[C@H](C(=O)N[C@@H]([C@@H]2O[C@@H](SC)[C@@H](O)[C@@H](O)[C@@H]2O)[C@H](C)Cl)N(C)C1,–,109% (inactive)
C[C@@H]1[C@H](C)CC[C@]2(C(=O)O)CC[C@]3(C)C(=CC[C@@H]4[C@@]5(C)C[C@@H](O)[C@H](O)[C@@](C)(CO)[C@H]5CC[C@]43C)[C@@H]12,–,91.4% (inactive)
CC(C)(O)[C@H]1CC[C@@](C)([C@H]2[C@@H](O)C[C@@]3(C)[C@@H]4C[C@H](O[C@@H]5O[C@H](CO)[C@@H](O)[C@H](O)[C@@H]5O)[C@H]5C(C)(C)[C@@H](O[C@@H]6OC[C@@H](O)[C@H](O)[C@@H]6O)CC[C@@]56C[C@@]46CC[C@]23C)O1,–,123% (inactive)
O=C(C=Cc1ccc(CN(CCO)CCc2c[nH]c3ccccc23)cc1)NO,93.5 nM (active),–
CCC(C)CCCCC(=O)N[C@@H](CCN)C(=O)NC(C(=O)N[C@H](CCN)C(=O)N[C@@H]1CCNC(=O)C([C@@H](C)O)NC(=O)[C@@H](CCN)NC(=O)[C@@H](CCN)NC(=O)[C@@H](CC(C)C)NC(=O)[C@H](Cc2ccccc2)NC(=O)[C@H](CCN)NC1=O)[C@@H](C)O (stereo partly drawn) ({Octanoyl(6-Me)}-[Dab][ξThr(3R)][dDab][dDab][Dab]F[dL][dDab][dDab][ξThr(3R)]; lactam 4-C),–,104% (inactive)
O=C(O)C[C@H](O)C[C@H](O)C=Cc1c(C2CC2)nc2ccccc2c1-c1ccc(F)cc1,9350 nM (active),–
COc1cc(N2CCC(C(N)=O)CC2)ccc1Nc1nc(N)c(Cl)c(Nc2ccccc2S(=O)(=O)C(C)C)n1,5260 nM (active),–
CNC(=O)Nc1ccc(-c2nc(N3CC4CCC(C3)O4)c3cnn(C4CCC5(CC4)OCCO5)c3n2)cc1,16.6 nM (active),–
C#CCC(Cc1cnc2nc(N)nc(N)c2n1)c1ccc(C(=O)N[C@@H](CCC(=O)O)C(=O)O)cc1 (stereo partly specified),–,120% (inactive)
